# Results published in PubChem BioAssay (NCATS).
# Results filed as inconclusive are left out. A call without a number means that no potency is given here. Active and inactive are the calls of the source. The call rests on the fitted dose curve; in most records, active means well fitted curve in the direction sought with a large enough effect; inconclusive means small, poorly fitted or top-dose-only effect, or another doubt; inactive means no such curve, though single readings can be large; an effect the other way counts as inactive or inconclusive.
# Legend:
# [1] = tested on: Zika virus NS2B-NS3 protease (linked); assay: 384 well plate NINDS AMC confirmatory qHTS for Zika virus inhibitors (AID 1347163); details: Recombinant NS2B-NS3 protease, Ac-VKTGKR-AMC fluorescence; further: potency means the concentration at half of the fitted maximal effect; nearly all actives have a fitted effect of over 50% in size
# In short: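 Linked protease 5/30/60 nM final; cpds up to 1 mM final, ~15 min preinc. Substrate Ac-VKTGKR-AMC 30 microM final. RT, dark, 25 min; FI ex 355/em 460; normalized to no-enzyme/no-inhibitor ctrls.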
# [2] = Vero cells viability qHTS for Zika virus inhibitors (AID 1347167); details: cytotoxicity counter-screen (Zika); series mostly up to 45.9 µM
# In short: (§1)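 Cells seeded at 2.5 x 10^5 cells/mL in DMEM with 4% FBS and attached overnight at 37 degrees C, then exposed to compound for 24 to 48 hours. Viability read as ATP content by CellTiter Glo luminescence.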
# [3] = HepG2 cells viability qHTS for Zika virus inhibitors (AID 1347168); details: Zika counter-screen; series mostly up to 45.9 µM
# In short: as §1
# [4] = Tertiary RLuc qRT-PCR qHTS assay for Zika virus inhibitors (AID 1347169); details: infected Vero cells, reporter luminescence, 48-72 h; series mostly up to 45.9 µM; further: nearly all actives have a fitted effect of over 55% in size; further: potency means the concentration at half of the fitted maximal effect
# In short: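 Luminescence read-out: live-cell Renilla luciferase substrate applied to infected Vero cells, signal measured after 1-1.5 hrs. Cells had received compound before ZIKV-RLuc (Cambodian strain, MOI 1-2) infection and were incubated 48-72 hrs at 37 degrees C.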
# [5] = target: Lysine-specific demethylase 5B (Homo sapiens) (UniProt Q9UGL1); assay: Optimization screen for KDM5B Histone Demethylases FDH coupled qHTS against the LOPAC library (AID 1347166); details: KDM5B demethylation, FDH-coupled NADH fluorescence (FDH is formaldehyde dehydrogenase); series mostly up to 57.5 µM
# In short: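 KDM5BDeltaAP (200nM final) preincubated 10 min with compound, then 12.5uM H3K4Me3, 25uM a-ketoglutarate, ascorbate, Fe(II), NAD+ and FDH added; 50mM HEPES pH 7.5, 0.01% Tween-20. NADH fluorescence (340/450 nm) change over 30 min, room temperature.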
# [6] = tested on: Zika virus NS2B-NS3 protease (linked construct); assay: 384 well plate NINDS Rhodamine confirmatory qHTS for Zika virus inhibitors (AID 1347164); details: rhodamine-110 peptide substrate fluorescence; series mostly up to 100 µM;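 further: fluorescence from protease cleavage of Ac-LKRR-rhodamine 110 substrate; nearly all actives have a fitted effect of over 65% in size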; further: potency means the concentration at half of the fitted maximal effect
# In short: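 Fluorescence read at ex 485 nm/em 538 nm, 25 min after adding 10 microM Ac-LKRR-Rd substrate at room temperature in the dark; signal normalized to no-enzyme and no-inhibitor controls. Enzyme final 5, 30 or 60 nM; compounds, ~15 min preincubation.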
# [7] = OV-KATE Cancer Cell Toxicity qHTS against the NCATS CANVASS Library (AID 1347345); details: OV-KATE cells viability, CellTiter-Glo luminescence, 72 h; series mostly up to 38.3 µM
# In short: (§2)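 Viability read-out: CellTiter-Glo luminescence after 72 h compound exposure at 37 °C/5% CO2. Cells plated at 1000/well, 4 h pre-incubation; 11-point titration. Bortezomib served as control.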
# [8] = HPAF-II Cancer Cell Toxicity qHTS against the NCATS CANVASS Library (AID 1347346); details: HPAF-II viability, CellTiter-Glo ATP luminescence, 72 h; series mostly up to 38.3 µM; further: nearly all actives have a fitted effect of over 55% in size
# In short: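 Cytotoxicity in HPAF-II pancreatic cancer cells: 72 h treatment across 11 concentrations, ATP-based CellTiter-Glo luminescence endpoint.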
# [9] = OV-SAHO Cancer Cell Toxicity qHTS against the NCATS CANVASS Library (AID 1347348); details: OV-SAHO viability, CellTiter-Glo luminescence, 72 h; series mostly up to 38.3 µM; further: nearly all actives have a fitted effect of over 55% in size
# In short: as §2
# [10] = UWB1.289 Cancer Cell Toxicity qHTS against the NCATS CANVASS Library (AID 1347347); details: UWB1.289 viability, CellTiter-Glo luminescence, 72 h; series mostly up to 38.3 µM; further: nearly all actives have a fitted effect of over 60% in size
# In short: as §2
# Chain of Lysine-specific demethylase 5B (Homo sapiens) (Q9UGL1 whole entry, looked up): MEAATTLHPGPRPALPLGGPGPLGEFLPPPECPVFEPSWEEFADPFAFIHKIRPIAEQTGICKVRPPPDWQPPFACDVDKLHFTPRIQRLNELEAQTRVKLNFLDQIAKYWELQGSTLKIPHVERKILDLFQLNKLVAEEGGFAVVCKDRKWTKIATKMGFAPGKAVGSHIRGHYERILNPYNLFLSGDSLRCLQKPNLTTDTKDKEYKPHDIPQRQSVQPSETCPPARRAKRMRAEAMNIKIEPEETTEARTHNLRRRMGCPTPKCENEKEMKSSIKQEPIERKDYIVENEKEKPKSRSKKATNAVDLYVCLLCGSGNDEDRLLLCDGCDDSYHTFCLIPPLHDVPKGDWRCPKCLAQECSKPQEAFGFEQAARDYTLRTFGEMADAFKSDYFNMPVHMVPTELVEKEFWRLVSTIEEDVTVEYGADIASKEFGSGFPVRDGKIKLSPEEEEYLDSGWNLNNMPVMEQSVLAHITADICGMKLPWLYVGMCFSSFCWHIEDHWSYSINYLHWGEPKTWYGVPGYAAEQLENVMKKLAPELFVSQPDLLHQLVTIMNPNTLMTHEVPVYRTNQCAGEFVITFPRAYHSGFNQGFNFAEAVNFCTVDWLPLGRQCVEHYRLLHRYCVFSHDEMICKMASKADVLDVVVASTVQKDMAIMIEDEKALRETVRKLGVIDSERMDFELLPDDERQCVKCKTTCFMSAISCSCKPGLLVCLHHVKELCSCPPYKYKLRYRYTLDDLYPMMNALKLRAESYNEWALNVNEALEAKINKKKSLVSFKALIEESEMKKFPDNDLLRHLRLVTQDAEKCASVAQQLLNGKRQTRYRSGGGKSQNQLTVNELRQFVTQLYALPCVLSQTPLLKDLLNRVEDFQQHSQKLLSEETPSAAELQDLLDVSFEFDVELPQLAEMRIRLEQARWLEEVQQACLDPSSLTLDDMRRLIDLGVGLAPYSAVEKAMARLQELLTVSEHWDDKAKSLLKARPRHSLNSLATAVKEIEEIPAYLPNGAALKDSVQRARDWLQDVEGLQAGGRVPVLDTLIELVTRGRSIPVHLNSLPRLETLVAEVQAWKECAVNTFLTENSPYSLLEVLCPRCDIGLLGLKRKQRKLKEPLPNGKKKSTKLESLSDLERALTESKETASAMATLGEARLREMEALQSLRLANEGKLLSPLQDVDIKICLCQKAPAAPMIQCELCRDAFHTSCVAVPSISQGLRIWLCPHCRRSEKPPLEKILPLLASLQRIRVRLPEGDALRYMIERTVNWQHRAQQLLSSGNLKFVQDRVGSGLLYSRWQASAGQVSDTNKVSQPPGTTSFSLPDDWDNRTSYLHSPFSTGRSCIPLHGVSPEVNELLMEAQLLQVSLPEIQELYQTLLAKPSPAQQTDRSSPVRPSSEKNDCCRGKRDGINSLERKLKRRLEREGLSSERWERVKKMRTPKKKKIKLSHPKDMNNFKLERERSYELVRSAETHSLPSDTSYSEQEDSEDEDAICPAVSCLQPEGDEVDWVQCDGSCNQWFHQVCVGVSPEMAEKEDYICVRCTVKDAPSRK
structure (smiles),measurement,setting,value
CC(=O)Nc1ccc([C@H](C)C(=O)Nc2ncc(C(C)C)s2)cc1,Potency,[1],112 µM (active)
same,Potency,[2],inactive
same,outcome,[3],inactive
same,Potency,[4],1.04 µM (active)
COc1ccc(Cc2nccc3cc(OC)c(OC)cc23)cc1OC,outcome,[5],inactive
CN(C)c1cc(NC(=O)CNC(C)(C)C)c(O)c2c1C[C@@H]1C[C@H]3[C@H](N(C)C)C(=O)C(C(N)=O)=C(O)[C@@]3(O)C(=O)C1=C2O,Potency,[6],inactive
same,Potency,[2],inactive
same,outcome,[3],inactive
same,Potency,[4],inactive
Cc1cc(OCCCc2c(C(=O)O)n(Cc3cccnc3)c3c(-c4c(COc5ccc(N6CCN([S+](C)(=O)[O-])CC6)cc5)nn(C)c4C)cccc23)cc(C)c1Cl,Potency,[1],31.6 µM (active)
same,outcome,[3],inactive
CC(C)(C)c1ccc(C(O)CCCN2CCC(C(O)(c3ccccc3)c3ccccc3)CC2)cc1 (configuration not stated),outcome,[5],inactive
C[N+](C)(C)CCCCCC[N+](C)(C)C,outcome,[5],inactive
NC(N)=Nc1nc(CSCC/C(N)=N/S(N)(=O)=O)cs1,outcome,[5],inactive
O=c1cc(-c2ccc(O)cc2)oc2cc(O)cc(O)c12,outcome,[5],inactive
O=C1NCC2(CCN(CCc3ccccc3)CC2)O1,outcome,[5],inactive
CC1(C)CCC(CN2CCN(c3ccc(C(=O)NS(=O)(=O)c4ccc(NCC5CCOCC5)c([N+](=O)[O-])c4)c(Oc4cnc5[nH]ccc5c4)c3)CC2)=C(c2ccc(Cl)cc2)C1,Potency,[1],31.6 µM (active)
same,Potency,[6],inactive
same,outcome,[3],inactive
same,Potency,[4],5.72 µM (active)
O=C(NCCN1CCOCC1)c1ccc(Cl)cc1,outcome,[5],inactive
Clc1ccc(Cn2c(CN3CCCC3)nc3ccccc32)cc1,outcome,[5],inactive
CN(C)CCC(c1ccccc1)c1ccccn1 (configuration not stated),outcome,[5],inactive
CC(=O)CCCCn1c(=O)c2c(ncn2C)n(C)c1=O,outcome,[5],inactive
COc1cccc(-c2cc(=O)c3ccccc3o2)c1N,outcome,[5],inactive
CC(C)NCC(O)COc1cccc2[nH]ccc12 (configuration not stated),outcome,[5],inactive
CCCCC1C(=O)N(c2ccccc2)N(c2ccccc2)C1=O,outcome,[5],inactive
NCCS,outcome,[5],inactive
O=c1cc(-c2ccccc2)oc2cc(O)c(O)c(O)c12,Potency,[1],141 µM (active)
same,Potency,[2],inactive
same,outcome,[3],inactive
same,Potency,[4],inactive
same,outcome,[7],inactive
same,outcome,[8],inactive
same,outcome,[9],inactive
CC(=O)O[C@]1(C(C)=O)CC[C@H]2[C@@H]3C=C(Cl)C4=CC(=O)[C@@H]5C[C@@H]5[C@]4(C)[C@H]3CC[C@@]21C,outcome,[5],inactive
NC(=O)c1ccc2nc(-c3ccc(Oc4ccc(Cl)cc4)cc3)[nH]c2c1,Potency,[6],251 µM (active)
same,Potency,[2],inactive
same,outcome,[3],inactive
COC(=O)[C@@H]1[C@H]2C[C@H]3c4[nH]c5ccccc5c4CCN3C[C@@H]2CC[C@@H]1O,outcome,[7],inactive
same,outcome,[8],inactive
same,outcome,[10],inactive
same,outcome,[9],inactive
O=C(O)C(O)Cc1ccc(O)c(O)c1 (configuration not stated),outcome,[7],inactive
same,outcome,[8],inactive
same,outcome,[10],inactive
same,outcome,[9],inactive
